We go through 39 sequences from the OligoGym collection.
Also: reference of the scale not given here.

The first assay addresses CREB5. Description: pooled miR-30 sensor sort-seq; sequence = guide strand. The settings on record: shRNA.
Consider TATGTGTTAACAACAACTGTTT, for which the sensor-assay potency score (higher = more potent) was -0.672.

TACACTTCTACAAGAAAGCTGT registered a sensor-assay potency score (higher = more potent) of 0.523.

The sequence TTAGATATCCTTGTGATTCTTT had a sensor-assay potency score (higher = more potent) of 0.29.

For TTGAACTGAGCTATTTTTCTGG, the sensor-assay potency score (higher = more potent) was 0.269.

For a further assay, the target named is CREG1. Described as above. The conditions noted are these: shRNA.
Regarding TCCAATAACAGGTCAACTCTAT, the sensor-assay potency score (higher = more potent) is -0.715.

Take TCACCTTGGTCACAGTTCCTGA: the sensor-assay potency score (higher = more potent) is -0.428.

Consider TTCTTGCAGAAGTTGGTCTGTG, for which the sensor-assay potency score (higher = more potent) is -0.659.

As to TTTGTGGATCAAATCCATGTTT, the sensor-assay potency score (higher = more potent) was -0.755.

TTCACCTTGGTCACAGTTCCTG: the sensor-assay potency score (higher = more potent) is -0.406.

For TTGTGGATCAAATCCATGTTTC, the sensor-assay potency score (higher = more potent) was -1.13.

Consider ATATTGGTTATATTCAACTTAG, for which the sensor-assay potency score (higher = more potent) is -1.21.

In turn, TTTCTTGCAGAAGTTGGTCTGT displayed a sensor-assay potency score (higher = more potent) of 0.391.

As to TTTGCAATATCCATTTCTGTTT, the sensor-assay potency score (higher = more potent) is -1.42.

With TAGAAATAGGGCACGCCGCTGC, the sensor-assay potency score (higher = more potent) is -0.314.

For the sequence TGGTCCACCAAAGTAGTCCAGG, the sensor-assay potency score (higher = more potent) was -1.37.

A further assay concerns the target CRIPAK. The assay is described as above. The conditions noted are these: shRNA.
As for ACCATGAGTAGAATGTACGGTA, the sensor-assay potency score (higher = more potent) is -1.4.

Regarding ACCTACAGAACCACCATGCCAG, the sensor-assay potency score (higher = more potent) is -1.69.

For the sequence TCGACATGTGTGAGCAGGCGGG, the sensor-assay potency score (higher = more potent) was -1.62.

For the sequence TATAAAAGGGATCCTTGACATA, the sensor-assay potency score (higher = more potent) was -1.08.

With TAACAGCGTCTGACTCGGCCGG, the sensor-assay potency score (higher = more potent) is -0.738.

For the sequence TCCACATGGGCACATGAGCAGG, the sensor-assay potency score (higher = more potent) was -2.25.

For the sequence TACGGTAACAGCGTCTGACTCG, the sensor-assay potency score (higher = more potent) was -0.0922.

With ATGTACGGTAACAGCGTCTGAC, the sensor-assay potency score (higher = more potent) was -0.866.

Regarding TTAAAAAGCCACCATGAGTAGA, the sensor-assay potency score (higher = more potent) is -1.01.

Turning to AACAGCGTCTGACTCGGCCGGC, the sensor-assay potency score (higher = more potent) was -0.602.

Take TACAGAACCACCATGCCAGGGC: the sensor-assay potency score (higher = more potent) was determined as 0.653.

As for TAGAATGTACGGTAACAGCGTC, the sensor-assay potency score (higher = more potent) was -0.204.

A further assay has as its target CROT. The assay is described as above. The conditions noted are these: shRNA.
Consider TTGTAACATCTTTTGCTGCCGC, for which the sensor-assay potency score (higher = more potent) was -0.495.

TTGTCTGAGAAGCTCTGGCGGG: the sensor-assay potency score (higher = more potent) is -0.935.

TAGAGGAGTATTTCCAACTTTA: the sensor-assay potency score (higher = more potent) was -0.214.

For the sequence TGATGGTATACGAACATCCAGA, the sensor-assay potency score (higher = more potent) is -1.05.

Take TAGCATTCGGAATTGATTCATA: the sensor-assay potency score (higher = more potent) was -0.712.

On to TTCAAGTGAAGGAACAGGCAGT, for which the sensor-assay potency score (higher = more potent) was found to be 0.589.

In turn, TTTCATAGCAACAACCAGGGTG returned a sensor-assay potency score (higher = more potent) of 0.143.

For TTTTCTTATATTCTTCTTGATT, the sensor-assay potency score (higher = more potent) is -1.35.

Consider TTCTAATTGAGTCCCTTCCTTT, for which the sensor-assay potency score (higher = more potent) was -0.88.

Take TATATCTCGTACCTTCTCTGAA: the sensor-assay potency score (higher = more potent) is -0.557.

TATACCAGTAAACTACTCTGAA registered a sensor-assay potency score (higher = more potent) of 0.286.

Sequence TTCATAGCAACAACCAGGGTGT displayed a sensor-assay potency score (higher = more potent) of 0.163.
